High-throughput results from PubChem.
KDM5B inh: KDM5B demethylase inhibition. Q9UGL1. KDM5B demethylase, FDH-coupled NADH fluorescence (FDH is formaldehyde dehydrogenase). Potency, µM (titrated, usually from 57.7 µM), most hits filed as inhibitors. 220,000 compounds, 2.6% hits; further: potency means the concentration at half of the fitted maximal effect; 0% is about no effect; nearly all actives have a fitted effect of over 70% in size
Target sequence (Q9UGL1 whole entry, looked up): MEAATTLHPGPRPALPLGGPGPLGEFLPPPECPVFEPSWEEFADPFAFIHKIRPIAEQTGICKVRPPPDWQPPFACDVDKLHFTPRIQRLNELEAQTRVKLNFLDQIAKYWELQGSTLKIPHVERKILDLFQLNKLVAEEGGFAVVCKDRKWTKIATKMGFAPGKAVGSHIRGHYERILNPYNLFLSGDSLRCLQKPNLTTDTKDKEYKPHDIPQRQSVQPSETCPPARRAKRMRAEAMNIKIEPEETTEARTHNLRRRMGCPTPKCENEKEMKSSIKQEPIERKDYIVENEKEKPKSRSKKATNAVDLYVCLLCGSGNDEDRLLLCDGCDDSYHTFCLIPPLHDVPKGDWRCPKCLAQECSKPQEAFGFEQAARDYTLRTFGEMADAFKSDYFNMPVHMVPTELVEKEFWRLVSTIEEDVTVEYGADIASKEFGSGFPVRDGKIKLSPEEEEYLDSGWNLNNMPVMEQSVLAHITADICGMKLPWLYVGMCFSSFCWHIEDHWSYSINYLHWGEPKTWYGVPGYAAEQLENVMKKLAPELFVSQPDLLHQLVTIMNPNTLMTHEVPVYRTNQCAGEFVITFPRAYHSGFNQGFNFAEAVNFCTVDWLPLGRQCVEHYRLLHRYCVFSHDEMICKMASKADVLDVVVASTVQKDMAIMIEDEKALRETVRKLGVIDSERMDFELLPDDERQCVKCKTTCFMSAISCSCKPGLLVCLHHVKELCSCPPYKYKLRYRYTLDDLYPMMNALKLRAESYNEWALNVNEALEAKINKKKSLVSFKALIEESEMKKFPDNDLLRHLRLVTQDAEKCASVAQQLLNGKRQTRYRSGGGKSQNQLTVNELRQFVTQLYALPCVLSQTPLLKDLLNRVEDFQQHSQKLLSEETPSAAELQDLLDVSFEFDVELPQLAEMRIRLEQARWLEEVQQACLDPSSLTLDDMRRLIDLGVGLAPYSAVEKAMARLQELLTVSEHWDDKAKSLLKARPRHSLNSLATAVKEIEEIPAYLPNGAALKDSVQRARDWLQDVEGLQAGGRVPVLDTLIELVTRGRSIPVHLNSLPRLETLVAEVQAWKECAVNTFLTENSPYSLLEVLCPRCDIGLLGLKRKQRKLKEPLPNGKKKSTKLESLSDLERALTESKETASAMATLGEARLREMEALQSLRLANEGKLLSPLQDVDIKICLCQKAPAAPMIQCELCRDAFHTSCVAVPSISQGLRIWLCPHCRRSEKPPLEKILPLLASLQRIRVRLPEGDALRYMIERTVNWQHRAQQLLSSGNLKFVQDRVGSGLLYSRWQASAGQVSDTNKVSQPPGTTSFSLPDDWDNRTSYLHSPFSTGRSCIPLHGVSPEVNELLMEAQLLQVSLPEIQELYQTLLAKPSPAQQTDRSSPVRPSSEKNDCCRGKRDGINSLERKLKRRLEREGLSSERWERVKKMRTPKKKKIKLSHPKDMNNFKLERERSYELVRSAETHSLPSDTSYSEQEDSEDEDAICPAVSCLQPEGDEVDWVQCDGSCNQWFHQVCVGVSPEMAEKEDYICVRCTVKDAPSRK
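Inhibition is measured as reduced NADH fluorescence generation from FDH coupling to formaldehyde release. Truncated KDM5BΔAP at 200 nM final acts on H3K4me3 peptide (12.5 µM in substrate mix) in pH 7.5 HEPES buffer with Tween-20, 30 min, room temperature.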
SNCA viab count: reduces viability of HEK-293 SNCA reporter cells; 150,000 compounds, 0.12% hits; HEK-293-SNCA-luc viability, GF-AFC fluorescence, 24 h; Potency, µM (titrated, usually from 57.1 µM), without a hit: at the highest dose activity change, negative = cytotoxicity, usual class: cytotoxic;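 further: potency means the concentration at half of the fitted maximal effect; 0% = DMSO-treated cells and -100% = medium-only wells without cells; nearly all actives have a fitted effect of over 30% in size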
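HEK-293-SNCA-luc cells (1500/well) plated 24 h, then exposed 24 h to a dilution series; GF-AFC added 30 min at 37C, fluorescence 405/540 nm; normalised to medium-only and DMSO wells, Hill fit.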
IP6K1 inh: IP6K1 kinase inhibition; Q92551; IP6K1 kinase, ADP-Glo luminescence, 2 h; active compounds read low; activity change, % (series mostly up to about 58 µM); 140,000 compounds, 0.81% hits; AID 1645851; in the data active means activity change below about -25%; further: on the % scale 0 is the no-effect control and ±100 the full control effect
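ADP-Glo luminescence measures ADP made by human IP6K1 during a 2 h RT reaction with ATP/IP6 (mix at 1.3 mM/130 uM); top library doses 57.5 and 19.1 uM final.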
SNCA expr inhib: inhibitors of alpha-synuclein (SNCA) gene expression; HEK-293 SNCA-luciferase knock-in, luminescence, 24 h; Potency, µM (highest dose often 57.2 µM), without a hit: top-dose activity change, negative = inhibition, hits mostly inhibitors; 140,000 compounds, 0.17% hits;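 further: potency means the concentration at half of the fitted maximal effect; plate controls were DMSO cells for no effect and cell-free wells for full effect; nearly all actives have a fitted effect of over 45% in size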
An asterisk follows results filed as active; i = inactive; ? = inconclusive; · = no result given; [ ] = remark or other dose. Sampled rows, rich in hits. Any-hit rate of the full collection: about 2.8%. Unless noted, the call rests on the fitted dose curve; in most records, active means well fitted curve in the direction sought with a large enough effect; inconclusive means small, poorly fitted or top-dose-only effect, or another doubt; inactive means no such curve, though single readings can be large; an effect the other way counts as inactive or inconclusive.

SMILES | KDM5B inh | SNCA viab count | IP6K1 inh | SNCA expr inhib
CCN(CC)C(=O)[C@@H](C)C1CC[C@@]2(C)Cc3sc(Nc4c(Cl)cccc4Cl)nc3[C@@H](C)[C@@H]2[C@H]1O (some centres not stated) | i | 0% | -7 | ?
COc1ccc(C(=O)Nc2ccc(-c3nnc4n3CCCC4)cc2)cn1 | i | 9% | -6 | 17%
Cc1ccc(-c2ccc3nnc(CNC(=O)c4cccc5[nH]ccc45)n3n2)cc1 | i | ? | -11 | -2%
COc1ccc(CC(=O)Nc2ccc3ncnc(N4CCCCC4)c3c2)c(Cl)c1 | 32µM* | -28% | 5 | -18%
Cn1nnnc1C1CCCN(C(=O)C2CCCC2)C1 (configuration not stated) | 28µM* | 14% | -11 | -14%
COc1ncccc1-c1nccc2c(=O)cc(-c3cccnc3)oc12 | 35µM* | -11%[87.6 µM] | -12 | 53%[87.6 µM]
Cc1noc(C)c1-c1nccc2c(=O)cc(-c3ccccn3)oc12 | 28µM* | 14%[87.6 µM] | -10 | -6%[87.6 µM]
CCOC(=O)C1CCN(C(=O)c2cn3ccnc(-c4ccc(OC)cc4)c3n2)CC1 | 25µM* | 5% | 22 | 2%
Cn1nc(C(=O)NC2CCCc3c2[nH]c2ccccc32)c2ccccc2c1=O (configuration not stated) | 25µM* | -4% | 0 | -5%
CCCCNC(=O)Cc1csc2nc(C)c(-c3cc(C)n(-c4cccc(C)c4C)n3)c(=O)n12 | 28µM* | ? | -3 | -17%
O=C(N[C@H]1CO[C@H]2[C@@H]1OC[C@@H]2n1nnnc1-c1ccccc1)C1CC1 | i | 2%[87.6 µM] | 2 | 3%[87.6 µM]
CC(=O)N1CCC(N2C(=O)C3(CCCC3)C2c2scnc2C)CC1 (configuration not stated) | i | -1%[12.5 µM] | -4 | 16%
Cc1cc(C)n(CCC(=O)N2CCCn3cc(-c4ccccc4)nc32)n1 | i | -3% | -8 | 4%
O=C(Cc1ccc(Cl)cc1Cl)N1CCN(S(=O)(=O)N2CCCC2)CC1 | i | · | · | ·
O=C(CCc1ccccc1)N1C[C@@H](CO)[C@@H]2Oc3ccc(Cl)cc3[C@@H]21 | · | · | 7 | ·
CCn1ccc(C(=O)N2CCc3nc(NC)nc(C(=O)N4CCCC4)c3C2)n1 | 18µM* | -5% | 11 | -22%
Cc1nc(CCNC(=O)c2scnc2C)cs1 | i | · | · | ·
CCN(CC)C(=O)c1cc2c(s1)CCC(C(=O)N1CCN(c3ccccc3)CC1)C2 (configuration not stated) | i | -2% | 8 | 9%
O=C(c1cccnc1N1CC2CC(C1)[C@H]1CCCC(=O)N1C2)N1CC=C(c2ccccc2)CC1 (some centres not stated) | 32µM* | -5% | 5 | 15%
O=c1cc(-c2ccccn2)oc2c(Nc3cccnc3)nccc12 | ? | -15%[87.6 µM] | -19 | -11%[87.6 µM]
COc1ccc(OC)c(NC(=O)CSc2nnc(CN3CCCCC3)n2-c2ccc(F)cc2)c1 | i | · | · | ·
Cc1ccc(NC(=O)c2cc3c(N4CCSCC4)nc(C)cn3n2)c(F)c1 | 28µM* | 9% | 9 | -10%
Cc1nccc(N2CCC(Oc3cnc4c(ccn4CCN[S+](C)(=O)[O-])c3)CC2)n1 | ? | 6%[87.6 µM] | 4 | ?
O=C([C@@H]1C[C@H](F)CN1C(=O)c1ccc(C(F)(F)F)cc1)N1CCCCC1 | i | -19% | 0 | 6%
COc1ccc(C(=O)N2CCC3(CC2)N=C(c2ccc(Cl)cc2)NO3)cc1 | 32µM* | 2% | -1 | 27%
SMILES | KDM5B inh | SNCA viab count | IP6K1 inh | SNCA expr inhib
Cn1c(C(=O)N2CCN(c3ccccn3)CC2)nc2nc(-c3ccccc3)c(Cl)cc21 | 35µM* | ? | 4 | ?
COc1cccc(NC(=O)N2CCCC3(C2)Nc2cccnc2NC3=NC2CCCC2)c1 (configuration not stated) | ? | -26% | 0 | -15%
O=C1N(Cc2ccccc2F)CCOC12CCN(Cc1ccccc1)CC2 | ? | 8%[87.6 µM] | 8 | 9%[87.6 µM]
O=C1CCC(CNC(=O)c2nc(-c3ccccc3)cc3[nH]ccc23)N1 (configuration not stated) | 32µM* | 10%[87.6 µM] | -19 | 24%[87.6 µM]
CCn1nnnc1SCc1nnc(-c2c(-c3ccccc3)noc2C)o1 | i | · | · | ·
O=C1CCN(C(=O)c2ccsc2)CCCC(C(=O)N2CCN(c3ccccn3)CC2)CCN1 (configuration not stated) | 20µM* | -2% | 1 | 7%
Cn1nc(C2CCNC2)c2c(C(=O)N3CCC(F)CC3)cc(C3CC3)nc21 (configuration not stated) | 79µM* | -8% | 6 | -2%
Cc1c(O)nc(SCC(=O)Nc2cccc(C(F)(F)F)c2)n(-c2ccccc2)c1=O | i | · | · | ·
CCCCCCCNC(=O)CC#N | i | · | · | ·
O=C(c1ccc2nc[nH]c2c1)N1CCCC2(C1)Nc1cccnc1NC2=NC1CCCC1 (configuration not stated) | 28µM* | ? | -8 | 1%
Cc1cc(C(=O)N(CCC(=O)NCCC(C)C)CCC(C)C)c(C)o1 | ? | -8% | -6 | 1%
Cc1nnc(NC2CC(c3cc(=O)[nH]c(C4CC4)n3)C2)c2ccccc12 (configuration not stated) | i | -5% | 8 | 5%
